The target in experiment [1] is Glutathione peroxidase 1 (Homo sapiens) (UniProt P07203). Kind of experiment: Primary qHTS Assay for Inhibitors of Recombinant Selenoprotein Glutathione Peroxidase 1 (GPX1) (AID 1845191). Further: nearly all actives have a fitted effect of over 65% in size. On activity, negative = inhibition: on the % scale 0 is the no-effect control and ±100 the full control effect. An outline of the steps: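 GPX1 10 nM, GR 100 nM, GSH 1 mM, NADPH 0.5 mM, CHP 0.5 mM (final). 30-min cpd preincubation, RT. Ex340/Em450 read t=0, t=15 min.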
Experiment [2] has as its target Phospholipid hydroperoxide glutathione peroxidase GPX4 (Homo sapiens) (UniProt P36969). Kind of experiment: Primary qHTS Assay for Inhibitors of Recombinant Selenoprotein Glutathione Peroxidase 4 (GPX4) (AID 1845192). Further: nearly all actives have a fitted effect of over 65% in size. On activity change, negative = inhibition: series mostly up to about 50 µM; on the % scale 0 is the no-effect control and ±100 the full control effect. An outline of the steps: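 qHTS, GR-coupled: GPX4 200 nM + cpd 30 min RT → GSH 1 mM, NADPH 0.5 mM, GR 100 nM → CHP 0.5 mM start; fluor 340/450 at t0 and t15 min; no-enzyme wells as control.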
(qHTS replaces the single test concentration by a dilution series.)

Experiment [3] concerns the target Luciferin 4-monooxygenase (Photinus pyralis) (UniProt P08659). The experiment can be described thus: Primary firefly luciferase (FLuc) qHTS assay for identification of artifact compounds. (AID 1845220). Further: nearly all actives have a fitted effect of over 60% in size.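 On activity change, negative = inhibition: series mostly up to about 54 µM; plate controls were DMSO vehicle for no effect and no enzyme for full effect.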 An outline of the steps: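 Reaction readout was CCD-imaged luminescence, taken 5 min after adding 10 nM purified firefly enzyme to compound-treated wells holding 10 uM luciferin and ATP in pH 7.6 buffer.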

Experiment [4] in a line: Primary fluorescence-based thiol-reactive (MSTI) qHTS assay for identification of artifact compounds. (AID 1845221). Further: nearly all actives have a fitted effect of over 65% in size. Further: potency means the concentration at half of the fitted maximal effect.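 On activity change, negative = thiol reactive: series mostly up to about 54 µM; thiol-reactive compounds lower the probe fluorescence signal.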 An outline of the steps:
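Probe: MSTI 4 uM, PBS pH 7.4, 2% DMSO. Incubation 1 h, RT, light-protected. Readout fluorescence 525/598 nm.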

In experiment [5] the test system is Nanoluciferase (engineered Oplophorus gracilirostris luciferase). The experiment can be described thus: Primary Nanoluciferase (NLuc) qHTS assay for identification of artifact compounds. (AID 1845222).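 Further: NLuc secreted into diluted conditioned medium of S16 cells; series mostly up to about 54 µM.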 Summed up:
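Concentration-response data were obtained by luminescence after 5 min with Nano-Glo substrate at 1:100. The enzyme was diluted S16 NLuc-expressing cell medium, preincubated with compound for 15 min at RT. Curves were fitted with a 4-parameter Hill model.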

The nature of experiment [6]: Primary redox qHTS assay for identification of artifact compounds. (AID 1845223). Further: potency means the concentration at half of the fitted maximal effect.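 On redox activity (% of DA3003): 0% = DMSO and 100% = reference compound.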 An outline of the steps: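 Redox-cycling detection via DTT (250 uM final) oxidation coupled to Amplex Red (25 uM)/HRP (250 mU/mL) in HBSS. 15 min preincubation plus 30 min after DTT, room temperature. Ex/Em 525/598 nm; 4-parameter Hill fit against DMSO and 10 uM DA3003.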

A number with no mark means an inactive call. Results filed as inconclusive are left out. Activity calls are given as the source filed them. The call rests on the fitted dose curve; in most records, active means well fitted curve in the direction sought with a large enough effect; inconclusive means small, poorly fitted or top-dose-only effect, or another doubt; inactive means no such curve, though single readings can be large; an effect the other way counts as inactive or inconclusive.

Chain of Phospholipid hydroperoxide glutathione peroxidase GPX4 (Homo sapiens) (P36969 whole entry, looked up): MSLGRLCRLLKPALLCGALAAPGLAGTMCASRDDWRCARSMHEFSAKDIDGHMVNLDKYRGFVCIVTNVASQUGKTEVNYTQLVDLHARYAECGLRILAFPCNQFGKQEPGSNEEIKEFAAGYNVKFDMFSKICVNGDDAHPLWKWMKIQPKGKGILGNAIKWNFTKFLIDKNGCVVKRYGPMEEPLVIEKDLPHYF
Chain of Glutathione peroxidase 1 (Homo sapiens) (P07203 whole entry, looked up): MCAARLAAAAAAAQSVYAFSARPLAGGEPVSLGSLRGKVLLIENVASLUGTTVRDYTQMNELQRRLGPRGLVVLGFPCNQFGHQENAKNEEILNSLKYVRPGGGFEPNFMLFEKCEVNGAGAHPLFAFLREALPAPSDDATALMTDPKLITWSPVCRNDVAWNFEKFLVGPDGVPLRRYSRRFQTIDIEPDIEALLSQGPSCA

As for `C[C@@H]1CCC2C(C)(C)[C@H](O)CC[C@]2(C)[C@@]12Cc1c(O)cc3c(c1O2)CNC3=O` (stereo partly drawn), the Potency result in experiment [1], in experiment [2], in experiment [3], in experiment [4], in experiment [5] and in experiment [6] was “inactive” throughout.

Turning to `CC(=O)NC[C@H]1CN(c2ccc(N3CCN(C(=O)CO)CC3)c(F)c2)C(=O)O1`, the Potency result in experiment [1], in experiment [2], in experiment [3], in experiment [4], in experiment [5] and in experiment [6] was “inactive” throughout.

`Cc1ccc(S(=O)(=O)n2ccc(-c3c(-c4ccc(Cl)cc4)noc3C)n2)cc1`: the Potency entry in experiment [1], in experiment [2], in experiment [3], in experiment [4], in experiment [5] and in experiment [6] was “inactive” throughout.

For `Cc1cc(C)c2c(N)c(C(=O)NCc3ccc(Cl)cc3)sc2n1`, the Potency result in experiment [1], in experiment [4], in experiment [5] and in experiment [6] was “inactive” each time.

As to `COC(=O)N[C@H](C(=O)N1[C@@H]2CC[C@@H](C2)[C@H]1c1nc2ccc(-c3ccc4c(c3)C(F)(F)c3cc(-c5cnc([C@@H]6CCC7(CC7)N6C(=O)[C@@H](NC(=O)OC)C(C)C)[nH]5)ccc3-4)cc2[nH]1)C(C)C`, the Potency entry in experiment [2], in experiment [3], in experiment [4], in experiment [5] and in experiment [6] was “inactive” in each case.

Regarding `COc1cc2oc(-c3ccc(O)cc3O)cc2c(OC)c1CC=C(C)C`, the Potency entry in experiment [2], in experiment [3], in experiment [5] and in experiment [6] was “inactive” throughout. For the same compound, in experiment [4], the Potency was 6.56 µM (active).

Consider `CC/C=C\CC1C(=O)C=CC1(CCCCCCCC(=O)O)OC(C)=O` (stereo not drawn), for which the Potency entry in experiment [2], in experiment [3] and in experiment [5] was “inactive” in each case.

As for `CS(=O)(=O)NCC1CCC(Nc2nc3c(s2)CCSc2ccccc2-3)CC1` (stereo not drawn), the Potency result in experiment [2], in experiment [3], in experiment [5] and in experiment [6] was “inactive” in each case.

`CC(C)c1cc2c(c(O)c1O)[C@@]13CCCC(C)(C)[C@@H]1[C@H](OC3=O)C2=O`: the Potency entry in experiment [1], in experiment [3] and in experiment [5] was “inactive” in each case. Further, the Potency in experiment [4] was 2.33 µM (active); in experiment [6], 16.5 µM (active).

As to `CC(=O)O[C@H]1C(=O)[C@@]2(C)[C@H]([C@H](OC(=O)c3ccccc3)[C@]3(O)C[C@H](OC(=O)[C@H](O)[C@@H](NC(=O)c4ccccc4)c4ccccc4)C(C)=C1C3(C)C)[C@]1(OC(C)=O)CO[C@@H]1C[C@@H]2O`, in experiment [2], the Potency result was “inactive”. Besides, the activity change, negative = inhibition in experiment [3] is -3.6% [at 11.6 µM]. In addition, the activity change, negative = thiol reactive in experiment [4] was 52.3% [at 11.5 µM]. Further, the activity, negative = inhibition in experiment [5] is 4.66% [at 11.6 µM]. For the same compound, in experiment [6], the redox activity (% of DA3003) is 1.32% [at 11.5 µM].

For the compound `COc1nc2sc(C(=O)NC3CC3)c(N)c2c(C)c1Cl`, the Potency entry in experiment [2], in experiment [3], in experiment [4] and in experiment [5] was “inactive” throughout.

As to `Cc1ccc(F)cc1C(=O)Nc1ccc(C(=O)N2Cc3cccn3Cc3ccccc32)c(Cl)c1`, the Potency result in experiment [2], in experiment [3], in experiment [4], in experiment [5] and in experiment [6] was “inactive” each time.

In the case of `C=C1CC[C@H]2[C@@](C)(CCC(O)[C@@]2(C)CO)[C@@H]1CCC1=CCOC1=O` (stereo partly drawn), the Potency entry in experiment [1], in experiment [3], in experiment [4], in experiment [5] and in experiment [6] was “inactive” throughout.

Take `CON(C)C(=O)[C@H](O)[C@H](Cc1ccccc1)NC(=O)c1cc2cc(Cl)ccc2[nH]1`: the Potency result in experiment [2], in experiment [3], in experiment [4], in experiment [5] and in experiment [6] was “inactive” throughout.

Regarding `CC1(C)CCCC2(C)C1CC(=O)C13CC(CCC12)C(O)(CO)C3` (stereo not drawn), the Potency entry in experiment [1], in experiment [3], in experiment [4] and in experiment [5] was “inactive” each time.

In the case of `C=C1C(=O)O[C@@H]2C/C(C)=C\C(=O)/C=C(\C)[C@@H](OC(=O)/C(C)=C\C)[C@H](O)[C@@H]12`, the Potency entry in experiment [3], in experiment [4], in experiment [5] and in experiment [6] was “inactive” throughout.

As for `Cc1c(C(=O)Nc2ccc(N3CC(C)OC(C)C3)nc2)cccc1-c1ccc(OC(F)(F)F)cc1` (stereo not drawn), the Potency entry in experiment [2], in experiment [3], in experiment [4], in experiment [5] and in experiment [6] was “inactive” each time.

For the compound `C/C=C/C=C/C(O)=C1\C(=O)[C@]2(C)C3C(C(=O)CC/C=C/C)=C(O)C4(C)C1[C@]1(C)O[C@@]4(O)[C@@]3(C)O[C@@]12O`, the Potency entry in experiment [1], in experiment [3] and in experiment [5] was “inactive” throughout. For the same compound, in experiment [4], the Potency is 4.62 µM (active).

Consider `Cc1cn(C2C=CC(CO)O2)c(=O)[nH]c1=O` (stereo not drawn), for which the Potency entry in experiment [2], in experiment [3], in experiment [4], in experiment [5] and in experiment [6] was “inactive” each time.

With `O=C1CCC(=O)N(O)CCCCCNC(=O)CCC(=O)N(O)CCOCCNC(=O)CCC(=O)N(O)CCCCCN1`, the Potency result in experiment [2], in experiment [3], in experiment [4], in experiment [5] and in experiment [6] was “inactive” in each case.

For `CC(c1ncncc1F)C(O)(Cn1cncn1)c1ccc(F)cc1F` (stereo not drawn), the Potency result in experiment [2], in experiment [3], in experiment [4], in experiment [5] and in experiment [6] was “inactive” throughout.

Regarding `COc1cc2c3c(cc4ccccc4c3c1O)NC2=O`, the Potency entry in experiment [1], in experiment [3], in experiment [5] and in experiment [6] was “inactive” each time. Also, in experiment [4], the Potency is 10.6 µM (active).

Consider `COc1ccc2cc(C(C)C(=O)Oc3ccc(C(N)=S)cc3)ccc2c1` (stereo not drawn), for which the Potency result in experiment [4], in experiment [5] and in experiment [6] was “inactive” in each case.

With `OCC1OC(Oc2cc(O)cc(/C=C/c3ccc(O)cc3)c2)C(O)C(O)C1O` (stereo not drawn), the Potency entry in experiment [2], in experiment [3], in experiment [5] and in experiment [6] was “inactive” throughout. Moreover, the Potency in experiment [4] is 2.93 µM (active).

For the compound `CC1(c2nc3c(C(N)=O)cccc3[nH]2)CCCN1` (stereo not drawn), the Potency entry in experiment [2], in experiment [3], in experiment [4], in experiment [5] and in experiment [6] was “inactive” in each case.

For the compound `Cn1nc(C(C)(C)C)cc1C(=O)NC(Cc1cccc(Cl)c1)C(=O)NCC#N` (stereo not drawn), the Potency result in experiment [2], in experiment [3], in experiment [4], in experiment [5] and in experiment [6] was “inactive” throughout.

Source of the values: PubChem BioAssay (NCATS).
